Results filed as inconclusive are left out. The source made the active and inactive calls. Unless noted, calls come from the whole dose curve; as a rule, active = well fitted curve in the direction sought with a large enough effect; inconclusive = small, poorly fitted or top-dose-only effect, or another doubt; inactive = no such curve, though single readings can be large; an effect the other way counts as inactive or inconclusive.
What was measured:
[1] = biological target: Endonuclease 4 (Escherichia coli (strain K12)) (UniProt P0A6C1); experiment: Counterscreen for APE1 Inhibitors: qHTS Validation Assay for Inhibitors of Endonuclease IV (AID 1708); note: potency is the fitted concentration of half-maximal effect
Method in brief: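 Enzymatic AP-site incision assay using a double-stranded THF substrate labelled with TAMRA and BHQ-2; released fluorescence signals activity. Enzyme 2 nM, substrate 50 nM, 15 min compound preincubation.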

[2] = biological target: Ferritin light chain (Equus caballus) (UniProt P02791); experiment: qHTS Validation Assay for Identification of Novel General Anesthetics (AID 2323); note: potency is the fitted concentration of half-maximal effect
Sequence of Ferritin light chain (Equus caballus) (P02791 2-175 limits assumed): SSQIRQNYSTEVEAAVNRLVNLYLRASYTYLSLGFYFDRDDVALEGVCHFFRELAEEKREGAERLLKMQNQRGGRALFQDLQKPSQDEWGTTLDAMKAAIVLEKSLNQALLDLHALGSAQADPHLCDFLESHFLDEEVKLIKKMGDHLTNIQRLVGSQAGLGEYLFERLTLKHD
Method in brief: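 Normalized fluorescence response, scaled between free 1-AMA and 1-AMA/apoferritin complex, fitted to a four-parameter Hill equation for concentration-effect values. Binding mix: 10 uM horse-spleen apoferritin, 50% saturated 1-AMA in PBS; read 380/535 nm after 10 min.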

[3] = Validation screen for inhibitors of Lassa infection (AID 463096; calls by dose curve; note: % is set by controls: 0 for no effect and ±100 for the full control effect)
[4] = NCATS anti-infectives library activity on HEK293 viability as a counter-qHTS vs the C. elegans viability qHTS (AID 1745854); note: potency is the fitted concentration of half-maximal effect
Method in brief: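 HEK293 cells, 1500 per well, exposed 24 hr at 37C in 5% CO2 to compounds in a 1:5 titration, up to 41.7 uM final. Viability read as CellTiter-Glo luminescence after 10 min at room temperature.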

[5] = biological target: ATP-dependent 6-phosphofructokinase (Trypanosoma brucei brucei) (UniProt O15648); experiment: qHTS Assay to Find Inhibitors of T. brucei phosphofructokinase: hit validation (AID 492961); note: potency is the fitted concentration of half-maximal effect
Sequence of ATP-dependent 6-phosphofructokinase (Trypanosoma brucei brucei) (O15648 whole entry, looked up): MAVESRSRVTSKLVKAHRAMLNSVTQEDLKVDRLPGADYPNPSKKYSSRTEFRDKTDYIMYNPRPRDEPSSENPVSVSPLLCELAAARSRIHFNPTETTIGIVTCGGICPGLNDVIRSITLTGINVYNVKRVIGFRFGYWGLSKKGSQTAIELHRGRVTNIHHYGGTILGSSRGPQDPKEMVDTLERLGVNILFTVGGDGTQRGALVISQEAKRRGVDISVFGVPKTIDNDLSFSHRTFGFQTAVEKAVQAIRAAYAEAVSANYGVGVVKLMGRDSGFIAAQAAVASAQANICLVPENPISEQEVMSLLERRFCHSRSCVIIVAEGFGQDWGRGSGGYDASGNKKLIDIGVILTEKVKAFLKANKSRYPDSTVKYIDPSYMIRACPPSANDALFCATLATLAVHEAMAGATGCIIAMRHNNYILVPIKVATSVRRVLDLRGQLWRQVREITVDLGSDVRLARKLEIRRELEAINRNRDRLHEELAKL
Method in brief: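 Measures ADP output of PFK (1.25 nM) at 0.1 mM ATP, 0.5 mM F6P, pH 8.0 TEA buffer with 5 mM MgCl2. No-enzyme wells define full inhibition; uninhibited enzyme wells define zero.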

[6] = biological target: Luciferin 4-monooxygenase (Photinus pyralis) (UniProt P08659); experiment: Biochemical firefly luciferase enzyme assay for NPC (AID 624030); note: potency is the fitted concentration of half-maximal effect; nearly all actives have a fitted effect of over 70% in size
Sequence of Luciferin 4-monooxygenase (Photinus pyralis) (P08659 whole entry, looked up): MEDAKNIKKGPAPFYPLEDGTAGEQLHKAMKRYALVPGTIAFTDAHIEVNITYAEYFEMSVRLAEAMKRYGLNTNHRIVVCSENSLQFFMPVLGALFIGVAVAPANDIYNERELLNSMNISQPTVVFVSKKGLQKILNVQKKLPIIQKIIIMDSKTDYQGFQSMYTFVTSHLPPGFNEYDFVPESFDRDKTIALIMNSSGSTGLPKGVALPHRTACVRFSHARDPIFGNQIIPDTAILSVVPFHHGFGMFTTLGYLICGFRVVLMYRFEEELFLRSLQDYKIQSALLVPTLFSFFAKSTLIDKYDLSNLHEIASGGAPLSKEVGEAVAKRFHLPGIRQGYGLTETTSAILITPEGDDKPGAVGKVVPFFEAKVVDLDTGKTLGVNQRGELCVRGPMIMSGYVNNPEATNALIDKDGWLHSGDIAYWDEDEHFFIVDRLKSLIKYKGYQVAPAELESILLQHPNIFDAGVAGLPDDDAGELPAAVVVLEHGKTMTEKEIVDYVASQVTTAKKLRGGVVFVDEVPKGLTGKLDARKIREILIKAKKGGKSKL
Method in brief: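 Direct inhibition of firefly luciferase enzyme (10 nM final, 50 mM Tris Acetate) assessed by luminescence within 5 minutes. Percent activity scaled between DMSO and PTC124 positive control, with concentration-effect curves classified by fit quality and response.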

[7] = S16 Schwann cell viability assay (CellTiter-Glo assay) (AID 624031); note: potency is the fitted concentration of half-maximal effect; nearly all actives have a fitted effect of over 70% in size
Method in brief: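 Native S16 Schwann cells (rat), serum-containing medium, overnight attachment then 24 h drug exposure at 37 °C/5% CO2. CellTiter-Glo ATP signal; normalized to cell-free and vehicle wells.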

[8] = S16 Schwann cell PMP22 intronic element firefly luciferase assay (AID 624032); note: potency is the fitted concentration of half-maximal effect; nearly all actives have a fitted effect of over 30% in size
Method in brief: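 Luciferase reporter of PMP22 intronic-element expression in stably transfected S16 rat Schwann cells, read by ONE-Glo luminescence after 24 h compound exposure at 37 C. Activity scaled between DMSO (0%) and positive-control PTC124; concentration-effect curves quality-classified.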

[9] = NCATS anti-infectives library activity on the primary C. elegans qHTS viability assay (AID 1745855; calls by dose curve; note: potency is the fitted concentration of half-maximal effect)
Method in brief: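 Viability is taken from GFP fluorescence of PE254-GFP-FLuc C. elegans imaged by laser cytometry over 7 days. Ten L1 worms per well grow at 21 °C on TOP10 E. coli capsules with titrated compound; levamisole marks toxicity.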

[10] = qHTS profiling for inhibitors of Plasmodium falciparum proliferation (AID 504749); note: nearly all actives have a fitted effect of over 60% in size; note: potency is the fitted concentration of half-maximal effect;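 for activity, negative = inhibition: 0% = DMSO vehicle and full inhibition = artemisinin control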; details: P. falciparum in erythrocytes, SYBR Green DNA, 72 h, at 28.7 µM (top of the series)
Method in brief: (§1)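 Three-day growth assay of blood-stage parasites in erythrocytes (0.3% parasitemia, 2.5% hematocrit) at 37 C, 5% CO2, quantified by SYBR Green DNA staining after overnight detergent lysis.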

7G8 = experiment: as above; details: P. falciparum in erythrocytes, SYBR Green DNA, 72 h; series mostly up to 12.8 µM
Method in brief: as §1

C2A = experiment: as above; details: P. falciparum in erythrocytes, SYBR Green DNA, 72 h; series mostly up to 28.7 µM
Method in brief: as §1

CP185 = experiment: as above; details: P. falciparum in erythrocytes, SYBR Green DNA, 72 h; series mostly up to 28.7 µM
Method in brief: as §1

CP191 = experiment: as above; details: P. falciparum in erythrocytes, SYBR Green DNA, 72 h; series mostly up to 28.7 µM
Method in brief: as §1

CP192 = experiment: as above; details: P. falciparum in erythrocytes, SYBR Green DNA, 72 h; series mostly up to 28.7 µM
Method in brief: as §1

CP215 = experiment: as above; details: P. falciparum in erythrocytes, SYBR Green DNA, 72 h; series mostly up to 28.7 µM
Method in brief: as §1

CP217 = experiment: as above; details: P. falciparum in erythrocytes, SYBR Green DNA, 72 h; series mostly up to 28.7 µM
Method in brief: as §1

CP237 = experiment: as above; details: P. falciparum in erythrocytes, SYBR Green DNA, 72 h; series mostly up to 28.7 µM
Method in brief: as §1

CP238 = experiment: as above; details: P. falciparum in erythrocytes, SYBR Green DNA, 72 h; series mostly up to 28.7 µM
Method in brief: as §1

CP260 = experiment: as above; details: P. falciparum in erythrocytes, SYBR Green DNA, 72 h; series mostly up to 28.7 µM
Method in brief: as §1

CP268 = experiment: as above; details: P. falciparum in erythrocytes, SYBR Green DNA, 72 h; series mostly up to 28.7 µM
Method in brief: as §1

CP269 = experiment: as above; details: P. falciparum in erythrocytes, SYBR Green DNA, 72 h; series mostly up to 28.7 µM
Method in brief: as §1

CP286 = experiment: as above; details: P. falciparum in erythrocytes, SYBR Green DNA, 72 h; series mostly up to 28.7 µM
Method in brief: as §1

CP305 = experiment: as above; details: P. falciparum in erythrocytes, SYBR Green DNA, 72 h; series mostly up to 28.7 µM
Method in brief: as §1

CP335 = experiment: as above; details: P. falciparum in erythrocytes, SYBR Green DNA, 72 h; series mostly up to 12.8 µM
Method in brief: as §1

DIV14 = experiment: as above; details: P. falciparum in erythrocytes, SYBR Green DNA, 72 h; series mostly up to 28.7 µM
Method in brief: as §1

DIV17 = experiment: as above; details: P. falciparum in erythrocytes, SYBR Green DNA, 72 h; series mostly up to 28.7 µM
Method in brief: as §1

Dd2 = experiment: as above; details: P. falciparum in erythrocytes, SYBR Green DNA, 72 h; series mostly up to 28.7 µM
Method in brief: as §1

ECU = experiment: as above; details: P. falciparum in erythrocytes, SYBR Green DNA, 72 h; series mostly up to 28.7 µM
Method in brief: as §1

FAB9 = experiment: as above; details: P. falciparum in erythrocytes, SYBR Green DNA, 72 h; series mostly up to 28.7 µM
Method in brief: as §1

GB4 = experiment: as above; details: P. falciparum in erythrocytes, SYBR Green DNA, 72 h; series mostly up to 28.7 µM
Method in brief: as §1

HB3 = experiment: as above; details: P. falciparum in erythrocytes, SYBR Green DNA, 72 h; series mostly up to 28.7 µM
Method in brief: as §1

JCK = experiment: as above; details: P. falciparum in erythrocytes, SYBR Green DNA, 72 h; series mostly up to 28.7 µM
Method in brief: as §1

P93_24 = experiment: as above; details: P. falciparum in erythrocytes, SYBR Green DNA, 72 h; series mostly up to 28.7 µM
Method in brief: as §1

P94_40 = experiment: as above; details: P. falciparum in erythrocytes, SYBR Green DNA, 72 h; series mostly up to 28.7 µM
Method in brief: as §1

PAD = experiment: as above; details: P. falciparum in erythrocytes, SYBR Green DNA, 72 h; series mostly up to 28.7 µM
Method in brief: as §1

PC15 = experiment: as above; details: P. falciparum in erythrocytes, SYBR Green DNA, 72 h; series mostly up to 28.7 µM
Method in brief: as §1

PC26 = experiment: as above; details: P. falciparum in erythrocytes, SYBR Green DNA, 72 h; series mostly up to 28.7 µM
Method in brief: as §1

PC49 = experiment: as above; details: P. falciparum in erythrocytes, SYBR Green DNA, 72 h; series mostly up to 28.7 µM
Method in brief: as §1

SC27B = experiment: as above; details: P. falciparum in erythrocytes, SYBR Green DNA, 72 h; series mostly up to 28.7 µM
Method in brief: as §1

TAB113 = experiment: as above; details: P. falciparum in erythrocytes, SYBR Green DNA, 72 h; series mostly up to 28.7 µM
Method in brief: as §1

TAB165 = experiment: as above; details: P. falciparum in erythrocytes, SYBR Green DNA, 72 h; series mostly up to 28.7 µM
Method in brief: as §1

W2 = experiment: as above; details: P. falciparum in erythrocytes, SYBR Green DNA, 72 h; series mostly up to 12.8 µM
Method in brief: as §1

N.N.N.N.N.N.N.N.N.N.N.N.N.N.O.O.[Cl-].[Cl-].[Cl-].[Cl-].[Cl-].[Cl-].[Ru].[Ru].[Ru]
inactive: Potency [3]
active: Potency [1] 28.2 µM | Potency [2] 25.1 µM

C[C@@H](N)C(=O)N[C@@H](CO)C(=O)N[C@H](C(=O)N[C@H](C(=O)N[C@H](C(=O)N[C@@H](CC(N)=O)C(=O)N[C@@H](Cc1ccc(O)cc1)C(=O)N[C@H](C(N)=O)[C@@H](C)O)[C@@H](C)O)[C@@H](C)O)[C@@H](C)O
inactive: Potency [4]

[Hg+][c]1ccccc1
active: Potency [5] 11.2 µM | Potency [6] 8.09 µM | Potency [7] 1.14 µM | Potency [8] 1.02 µM | Potency [4] 2 µM | Potency [9] 8.16 µM | Potency (7G8) 1.78 µM | Potency (CP192) 12 µM | Potency (CP215) 10.7 µM | Potency (CP268) 9.53 µM | Potency (CP269) 15.1 µM | Potency (CP305) 10.7 µM | Potency (CP335) 10.7 µM | Potency (DIV14) 9.53 µM | Potency (DIV17) 13.5 µM | Potency (FAB9) 7.08 µM | Potency (GB4) 9.53 µM | Potency (JCK) 11.2 µM | Potency (PC15) 7.94 µM | Potency (PC26) 12 µM | Potency (PC49) 3.55 µM | Potency (W2) 12 µM
inactive: activity, negative = inhibition ([10]; parasite line A) 13.8% | activity, negative = inhibition ([10]; parasite line B) -0.414% | Potency (C2A) | Potency (CP185) | Potency (CP191) | Potency (CP217) | Potency (CP237) | Potency (CP238) | Potency (CP260) | Potency (CP286) | Potency (Dd2) | Potency (ECU) | Potency (HB3) | Potency (P93_24) | Potency (P94_40) | Potency (PAD) | Potency (SC27B) | Potency (TAB113) | Potency (TAB165)

From PubChem BioAssay (NCATS)
